Sampled rows, rich in hits. Any-hit rate of the full collection: about 6.6%.
TGFb SMAD3 inh: blocks TGF-b signaling; HepG2 CAGA-GFP TGF-b/SMAD3 reporter, GFP fluorescence, 18 h; TGF-beta stimulated, 500 pg/mL final; Potency, µM (series often up to 46.1 µM), without a hit: at the highest dose activity, negative = inhibition, most hits filed as inhibitors; 410,000 tested, 1.2% active; AID 588855; further: on the % scale 0 is the no-effect control and ±100 the full control effect; nearly all actives have a fitted effect of over 65% in size
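TGF-beta reporter screen: HEPG2 CAGA-GFP, 1% FBS, 500 pg/mL TGF-beta final, 18 h; per-cell GFP summed per well; curves fitted and categorized by class.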
HepG2 viability: HepG2 cytotoxicity, counter-screen for TGF-b inhibitors | HepG2 CAGA-GFP viability, ATP luminescence, 18 h | Potency, µM (series often up to 46.1 µM), inactives show at the highest dose activity change, negative = cytotoxicity, actives largely listed as cytotoxic | 410,000 tested, 0.76% active
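HepG2 CAGA-GFP cells (1000/well, DMEM with 1% FBS) received compound, then TGF-beta at 500 pg/mL final, and were incubated 18 hours at 37 degrees C. Viability was read by CellTiter-Glo luminescence. Media-only wells were set as complete cell-killing and DMSO as no toxicity.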
KB-3-1 tox: kills parental KB-3-1 adenocarcinoma cells; KB-3-1 viability, CellTiter-Glo ATP luminescence, 72 h; Potency, µM (highest dose often 46.1 µM), actives largely listed as cytotoxic; 400,000 tested, 1.4% active; further: on the % scale 0 is the no-effect control and ±100 the full control effect; nearly all actives have a fitted effect of over 60% in size
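Cytotoxicity measured as CellTiter-Glo luminescence after 72 h at 37 C. Compound titrations were pinned onto drug-naive KB-3-1 parental adenocarcinoma cells grown in DMEM with 10% FBS, and normalized data fitted to concentration-response curves.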
HT1080NT lethal: kills 2HG-producing HT-1080-NT fibrosarcoma cells; HT-1080-NT fibrosarcoma viability, CellTiter-Glo ATP luminescence, 48 h; Potency, µM (titrated, usually from 46.1 µM), inactives show at the highest dose activity, negative = less viability, actives largely listed as cytotoxic; 360,000 tested, 1.6% active; AID 686970;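 further: NT is the 2HG producing partner of a matched IDH1 knockdown line; 0% = DMSO-treated cells and -100% = media-only wells without cells; nearly all actives have a fitted effect of over 55% in size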
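Toxicity toward the 2HG-producing NT line was scored as %Activity, normalised to DMSO and no-cell wells, from CellTiter-Glo luminescence after 48 hours' treatment.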
KB-V1 MDR tox: KB-V1 MDR subline cytotoxicity | KB-V1 MDR cells viability, CellTiter-Glo, 72 h | Potency, µM (top dose mostly 46.1 µM), usual class: cytotoxic | 400,000 tested, 3.4% active; further: on the % scale 0 is the no-effect control and ±100 the full control effect; nearly all actives have a fitted effect of over 60% in size
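Luminescent ATP read-out (CellTiter-Glo, 10 min) measures survival of drug-selected KB-V1 MDR cells after 72 h, 37 degrees C compound exposure. Medium: phenol-red-free DMEM, 10% FBS. Values from fitted concentration-response curves.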
HT1080 IDH1KD tx: HT-1080 IDH1 knockdown cell toxicity (counter line) | 360,000 tested, 2% active | Potency, µM (series often up to 46.1 µM), inactives show at the highest dose activity, negative = toxicity, hits mostly cytotoxic | HT-1080 IDH1 knockdown viability, ATP luminescence, 48 h | AID 686971;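 further: 0% = DMSO wells and -100% = cell-free medium wells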
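Luminescent ATP read-out (CellTiter-Glo, 10 min at room temperature) after 48 h compound exposure at 37 °C gave viability of IDH1-knockdown HT-1080 cells. Activity was normalised to DMSO and cell-free wells, then fitted as concentration-response curves.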
The depositor's hits bear a star; i = inactive; ? = inconclusive; . = no result given; ! = not active in a repeat; [ ] = another dose, or the depositor's remark. The call rests on the fitted dose curve; in most records, active means well fitted curve in the direction sought with a large enough effect; inconclusive means small, poorly fitted or top-dose-only effect, or another doubt; inactive means no such curve, though single readings can be large; an effect the other way counts as inactive or inconclusive. Potency means the concentration at half of the fitted maximal effect.

SMILES	TGFb SMAD3 inh	HepG2 viability	KB-3-1 tox	HT1080NT lethal	KB-V1 MDR tox	HT1080 IDH1KD tx
CN(Cc1ccccc1)S(=O)(=O)c1ccc(C(=O)Nc2nnc(C3CC3)o2)cc1	-23%	-8%	?	-26%	?	?
COc1ccc(Cn2c(=O)c3[nH]cnc3n(-c3ccccc3C)c2=O)cc1	-1%	4%	16µM*	12µM*	?	12µM*
CCOc1ccccc1NC(=O)c1ccc2c(c1)CCN2S(C)(=O)=O	8%	-15%	i	.	i	.
Cc1cc(C)cc(NC(=O)CCCn2c(=O)c3cccn3c3ccccc32)c1	11µM*	-52%	.	.	.	.
CC(C)(C)NCC(O)(c1ccc(Cl)cc1)c1ccc(Cl)cc1	?	-47%	i	13µM*	?	15µM*
Cc1ccc2nc(-c3ccccn3)c(N)n2c1	17%	10µM*	i	-27%	?	?
CCC(C)c1ccc(C(C)NC(=S)NC2CCCCC2)cc1 (stereo not drawn)	?	-14%	?	?	?	23µM*
O=[N+]([O-])c1cccnc1N/N=C/c1ccccc1O	5%	-10%	1.8µM*	?	?	?
CCOc1ccc2[nH]c(=O)c(CN(CC3COCCO3)C(=O)c3ccco3)cc2c1 (stereo not drawn)	1%	-46%	i	1%	i	-1%
O=C(NCCC1=CCCCC1)c1ccc2c(=O)n3nc(Nc4ccccc4)sc3nc2c1	-2%	5%	.	.	.	.
CCOC(=O)c1cnn(-c2cccc(F)c2)c1C1CCNCC1	0%	6%	i	.	i	.
Cc1ccc(C(=O)CCS(=O)(=O)c2ccc(Br)cc2)cc1	?	-79%	i	5%	i	3%
O=C(c1cccc(C(=O)N2CCN(c3ccccc3)CC2)c1)N1CCN(c2ccccc2)CC1	?	-32%	i	2%	?	-26%
CCOC(=O)C1=C[C@@H](C(=O)OCC)[C@@H]2C3=C(C(=O)C2(C)C)[C@H](c2ccccc2)[C@@H]2C(=O)N(c4ccccc4)C(=O)[C@@H]2[C@@H]3C1	1%	0%	.	.	.	.
O=[N+]([O-])c1cccc(NNS(=O)(=O)c2ccccc2F)c1	4%	-2%	i	?	i	5.8µM*
O=C(NCc1ccccc1)c1cnc(N2CCCCC2)c2ccccc12	5%	-7%	i	.	?	.
COc1cc(OC)c2c(-c3ccccc3)cc(=O)oc2c1C(CCN1CCCCC1)c1ccc(N(C)C)cc1 (stereo not drawn)	?	-70%	?	-21%	i	-29%
CCOCCCNC(=O)C(c1ccc(Cl)cc1)N(Cc1ccc2c(c1)OCO2)C(=O)c1ccccc1O (stereo not drawn)	?	2%	i	.	i	.
Cn1ccc2c(N3CCCCCCC3)cc3c(c21)C1CCC3O1 (stereo not drawn)	?	-21%	?	?	i	?
CCCC(=O)Nc1cc(C)c2c(=O)oc3ccccc3c2n1	0%	2%	i	20%	18µM*	9%
Cc1ccccc1-n1c(C)cc(/C=N/Nc2ccc([N+](=O)[O-])cn2)c1C	7%	-5%	i	23µM*	i	?
COc1ccc(N(C)S(=O)(=O)c2cccc(C(=O)NCC(c3cccs3)N(C)C)c2)cc1 (stereo not drawn)	3%	-16%	i	-4%	i	7%
COc1ccc(N(C(=O)c2snc(C(N)=O)c2N)C(C(=O)NC2CCCC2)c2ccco2)cc1 (stereo not drawn)	13%	0%	i	-4%	i	-9%
O=C(Nc1ccccc1F)c1nc(S(=O)(=O)Cc2ccccc2F)ncc1Cl	4.5µM*	8.9µM*	i	.	i	.
CCOC(=O)c1cccc(NC(=O)CNS(=O)(=O)c2cccs2)c1	-20%	-7%	i	0%	23µM*	1%
SMILES	TGFb SMAD3 inh	HepG2 viability	KB-3-1 tox	HT1080NT lethal	KB-V1 MDR tox	HT1080 IDH1KD tx
Cc1ccc(-c2nnc(-c3cccc(NC(=O)c4cccs4)c3)o2)cc1	-1%	-17%	i	-2%	12µM*	-14%
Cc1ccc(C(=O)Nc2c(-c3cccs3)c(=O)c3ccccc3n2C)cc1	?	14µM*	i	?	?	?
CCc1c(C)sc2c1CCN(Cc1ccccc1F)C2c1ccccc1 (stereo not drawn)	?	-42%	18µM*	.	?	.
Cn1ncc2c(N3CCN(c4ccc(Cl)c(Cl)c4)CC3)ncnc21	?	-7%	i	?	2.3µM*	?
O=C(OCC(=O)c1ccc[nH]1)c1ccc(C(F)(F)F)cc1	8%	-11%	?	10%	i	24%
O=C(N/N=C/c1sc2ccccc2c1O)c1cccc2ccccc12	-26%	4%	i	?	?	?
Cc1cccc2sc(N(CCCN(C)C)C(=O)CN3C(=O)c4ccccc4C3=O)nc12	-17%	-39%	i	8%	i	8%
CN(C)S(=O)(=O)c1ccc(C(=O)Nc2ccc(-n3nncc3-c3ccccc3)cc2)cc1	3%	-9%	i	.	i	.
Cc1ccc(S(=O)(=O)N(Cc2nc(-c3cccc(C)c3)no2)C2CCCCC2)cc1	?	-23%	.	.	.	.
Cc1ccc(NC(=O)c2ccc(NC(=O)C3CCCC3)cc2)c(C)c1	.	.	.	4%	.	3%
Cn1c(NCCCN2CCOCC2)nc2c1c(=O)n(Cc1ccc(Cl)cc1)c(=O)n2C	2%	-22%	i	-23%	18µM*	?
CCn1c([N+](=O)[O-])nc2c1c(=O)[nH]c(=O)n2C	10µM*	-126%	?	18µM*	?	21µM*
CN(C)c1ccc(/C=C/c2ccc3c4ccccc4ccc3[n+]2-c2ccccc2)cc1	?	-57%	0.29µM*	12µM*	9.2µM*	5.8µM*
Cc1ccc2[nH]c(O)c(N=Nc3nc4ccccc4s3)c2c1	-16%	-12%	?	?	13µM*	-1%
COc1ccc(OC)c(S(=O)(=O)Nc2ccc3oc4c(c3c2)C(=O)CCC4)c1	-17%	-2%	i	2%	23µM*	-10%

Screening results as filed in PubChem BioAssay.
